Compounds without any hit were thinned out: in the full panel of roughly 83,000, 20% have a hit.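 Method: cells in 96-well plates; compound added at one concentration; 48 h incubation; percent growth measured; values under 10 scored active.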 Calls of active or inactive are those of the source.
Experiments:
Test in all cases: NCI-60 one-dose screen, 48 h (100 = growth as untreated, 0 = no growth, -100 = all killed)
Details in all cases: 10 µM unless noted
SK-MEL-2 melanoma = tested on: SK-MEL-2 melanoma
EKVX NSCLC = tested on: EKVX NSCLC
SN12C renal = tested on: SN12C renal
UO-31 renal = tested on: UO-31 renal
TK-10 renal = tested on: TK-10 renal
ACHN renal = tested on: ACHN renal
CAKI-1 renal = tested on: CAKI-1 renal
A498 renal = tested on: A498 renal
CCRF-CEM leukemia = tested on: CCRF-CEM leukemia
MOLT-4 leukemia = tested on: MOLT-4 leukemia
SR leukemia = tested on: SR leukemia
RPMI-8226 leukemia = tested on: RPMI-8226 leukemia
OVCAR-8 ovarian = tested on: OVCAR-8 ovarian
OVCAR-5 ovarian = tested on: OVCAR-5 ovarian
OVCAR-4 ovarian = tested on: OVCAR-4 ovarian
SK-OV-3 ovarian = tested on: SK-OV-3 ovarian
IGROV1 ovarian = tested on: IGROV1 ovarian
OVCAR-3 ovarian = tested on: OVCAR-3 ovarian
HS 578T breast = tested on: HS 578T breast
NCI/ADR-RES ovarian = tested on: NCI/ADR-RES ovarian

Measured: growth

O=C(O)CCCc1cnc2c3sccc3nc(SCc3c(Cl)cccc3Cl)n12
inactive: SK-MEL-2 melanoma 20.6% | EKVX NSCLC 63% | SN12C renal 57.2% | UO-31 renal 49% | TK-10 renal 65.3% | ACHN renal 61.1% | CAKI-1 renal 42.2% | A498 renal 46.1% | CCRF-CEM leukemia 31.2% | MOLT-4 leukemia 50.5% | SR leukemia 23.9% | RPMI-8226 leukemia 51.6% | OVCAR-8 ovarian 63.7% | OVCAR-5 ovarian 80.5% | OVCAR-4 ovarian 59.7% | SK-OV-3 ovarian 36.5% | IGROV1 ovarian 54.1% | HS 578T breast 39.5% | NCI/ADR-RES ovarian 45.7%
active: OVCAR-3 ovarian 7.34%

CCOC(=O)c1c(-c2ccccc2)n2c(=O)cc(C)c3c(O)c(O)cc1c32
active: OVCAR-3 ovarian 0.992%
inactive: SK-MEL-2 melanoma 83.8% | EKVX NSCLC 86.6% | SN12C renal 68.7% | UO-31 renal 51.1% | TK-10 renal 89.2% | ACHN renal 47% | CAKI-1 renal 52% | A498 renal 88.6% | CCRF-CEM leukemia 17.1% | MOLT-4 leukemia 36.1% | SR leukemia 22.4% | RPMI-8226 leukemia 36.5% | OVCAR-8 ovarian 29.1% | OVCAR-5 ovarian 70.1% | OVCAR-4 ovarian 15.4% | SK-OV-3 ovarian 76.3% | IGROV1 ovarian 61.2% | HS 578T breast 87.7% | NCI/ADR-RES ovarian 15.3%

C=CC(=O)NCCOc1cccc(Nc2cc(NCCCNC(=O)C3CCC3)c(Br)cn2)c1
inactive: NCI/ADR-RES ovarian 39.5%
active: SK-MEL-2 melanoma -43.8% | EKVX NSCLC -13.6% | SN12C renal 3.07% | UO-31 renal -42.2% | TK-10 renal -43.4% | ACHN renal 7.24% | CAKI-1 renal -38.2% | A498 renal -54% | CCRF-CEM leukemia 1.92% | MOLT-4 leukemia -10.5% | SR leukemia -10.1% | RPMI-8226 leukemia -22.8% | OVCAR-8 ovarian 4.84% | OVCAR-5 ovarian 2.75% | OVCAR-4 ovarian -20.6% | SK-OV-3 ovarian -54.4% | IGROV1 ovarian 2.28% | OVCAR-3 ovarian -25.5% | HS 578T breast -18.4%

CCN1C(=O)N(CC)C2C1NN=c1s/c(=C3\C(=O)N(CCc4ccccc4)c4ccccc43)c(=O)n12 (stereo not given)
inactive: SK-MEL-2 melanoma 54.7% | EKVX NSCLC 43.6% | SN12C renal 17.8% | UO-31 renal 45.4% | TK-10 renal 64.1% | ACHN renal 25.5% | CAKI-1 renal 27.7% | MOLT-4 leukemia 10.3% | SR leukemia 10.7% | OVCAR-8 ovarian 13.5% | OVCAR-5 ovarian 20.6% | OVCAR-4 ovarian 38.3% | SK-OV-3 ovarian 32.3% | IGROV1 ovarian 18.9%
active: A498 renal -3.18% | CCRF-CEM leukemia 5.65% | RPMI-8226 leukemia 8.77% | OVCAR-3 ovarian -16.9% | HS 578T breast 5.14% | NCI/ADR-RES ovarian -9.34%

Nc1c(C(=O)Nc2cccc3ncccc23)sc2nc3c(cc12)C(=O)CCC3
active: A498 renal 4.53% | HS 578T breast 5.47%
inactive: SK-MEL-2 melanoma 36.3% | EKVX NSCLC 58.6% | SN12C renal 60.8% | UO-31 renal 58.3% | TK-10 renal 76.8% | ACHN renal 52% | CAKI-1 renal 58.8% | CCRF-CEM leukemia 30.5% | MOLT-4 leukemia 66.6% | SR leukemia 41.4% | RPMI-8226 leukemia 59.6% | OVCAR-8 ovarian 78.9% | OVCAR-5 ovarian 69.8% | OVCAR-4 ovarian 71.1% | SK-OV-3 ovarian 21.3% | IGROV1 ovarian 59% | OVCAR-3 ovarian 37.4% | NCI/ADR-RES ovarian 72.8%

COc1cc(N2C(=O)[C@H](c3ccccc3)C2c2ccc(SC)cc2)cc(OC)c1OC (stereo not given in full)
active: A498 renal -4.14% | CCRF-CEM leukemia 5.22% | MOLT-4 leukemia 2.92% | SR leukemia -5.24% | RPMI-8226 leukemia -9.2% | OVCAR-8 ovarian 4.09% | SK-OV-3 ovarian 8.14% | OVCAR-3 ovarian 8.73% | NCI/ADR-RES ovarian 9.89%
inactive: SK-MEL-2 melanoma 31.1% | EKVX NSCLC 33.7% | SN12C renal 24.3% | UO-31 renal 32.5% | TK-10 renal 50.9% | ACHN renal 30.2% | CAKI-1 renal 21.3% | OVCAR-5 ovarian 56.8% | OVCAR-4 ovarian 48.6% | IGROV1 ovarian 13.7% | HS 578T breast 20.6%

COc1cccc2c(N=NC(=O)c3ccc(S(N)(=O)=O)cc3)c(O)[nH]c12
inactive: SK-MEL-2 melanoma 112% | EKVX NSCLC 98.4% | SN12C renal 98.3% | UO-31 renal 76.7% | TK-10 renal 108% | ACHN renal 105% | CAKI-1 renal 93.6% | A498 renal 94.8% | CCRF-CEM leukemia 112% | MOLT-4 leukemia 109% | SR leukemia 81.2% | RPMI-8226 leukemia 103% | OVCAR-8 ovarian 102% | OVCAR-5 ovarian 106% | OVCAR-4 ovarian 96.8% | SK-OV-3 ovarian 107% | IGROV1 ovarian 101% | OVCAR-3 ovarian 114% | HS 578T breast 101% | NCI/ADR-RES ovarian 105%

Cc1cc(C(=O)Nc2cc(Nc3ncccc3-c3ncnc4nc[nH]c34)ccc2F)cc(C(F)(F)F)c1
active: SK-MEL-2 melanoma 6.72% | A498 renal -26.9%
inactive: EKVX NSCLC 67.1% | SN12C renal 55.7% | UO-31 renal 94.1% | TK-10 renal 68% | ACHN renal 45.1% | CAKI-1 renal 15.4% | CCRF-CEM leukemia 62.3% | MOLT-4 leukemia 47.2% | SR leukemia 51.3% | RPMI-8226 leukemia 53.8% | OVCAR-8 ovarian 57.2% | OVCAR-5 ovarian 33.3% | OVCAR-4 ovarian 47.7% | SK-OV-3 ovarian 87.2% | IGROV1 ovarian 103% | OVCAR-3 ovarian 68% | HS 578T breast 38.1% | NCI/ADR-RES ovarian 52.1%

COc1cc(/C=C\c2cc(/C=C\c3ccc(O)c(OC)c3)n(C(=O)CNc3ccc(Cl)cc3)n2)ccc1O
active: SK-MEL-2 melanoma 9.05% | MOLT-4 leukemia 8.25% | SR leukemia 3.39%
inactive: EKVX NSCLC 42.2% | SN12C renal 22.5% | UO-31 renal 15.9% | TK-10 renal 47.2% | ACHN renal 23.6% | CAKI-1 renal 29.3% | A498 renal 44.5% | CCRF-CEM leukemia 10% | RPMI-8226 leukemia 17.4% | OVCAR-8 ovarian 28.2% | OVCAR-5 ovarian 86.9% | OVCAR-4 ovarian 56.6% | SK-OV-3 ovarian 21.1% | IGROV1 ovarian 36.7% | OVCAR-3 ovarian 22.9% | HS 578T breast 30% | NCI/ADR-RES ovarian 21%

O=C1Nc2ccccc2/C1=C/c1cn(C[C@@H](O)Cn2c3ccccc3c(=O)c3ccccc32)c2ccccc12
inactive: SK-MEL-2 melanoma 79.9% | EKVX NSCLC 73.1% | SN12C renal 73.7% | UO-31 renal 30.4% | TK-10 renal 90.6% | ACHN renal 65.5% | CAKI-1 renal 74.2% | A498 renal 91.1% | CCRF-CEM leukemia 70.5% | MOLT-4 leukemia 62.6% | SR leukemia 66.3% | RPMI-8226 leukemia 67.1% | OVCAR-8 ovarian 68.5% | OVCAR-5 ovarian 86.7% | OVCAR-4 ovarian 88% | SK-OV-3 ovarian 73.3% | IGROV1 ovarian 53.7% | OVCAR-3 ovarian 73.5% | HS 578T breast 62.8% | NCI/ADR-RES ovarian 85.4%

CC1COCC(C)N1C1=C(Cl)C(=O)c2ccccc2C1=O (stereo not given)
active: MOLT-4 leukemia 9.7% | OVCAR-4 ovarian -4.76%
inactive: SK-MEL-2 melanoma 23.9% | EKVX NSCLC 89.9% | SN12C renal 81.7% | UO-31 renal 59% | TK-10 renal 75.7% | ACHN renal 28.9% | CAKI-1 renal 65.4% | A498 renal 109% | CCRF-CEM leukemia 19.4% | SR leukemia 41.6% | RPMI-8226 leukemia 52.5% | OVCAR-8 ovarian 47.4% | OVCAR-5 ovarian 106% | SK-OV-3 ovarian 95.9% | IGROV1 ovarian 50.4% | OVCAR-3 ovarian 46.1% | HS 578T breast 100% | NCI/ADR-RES ovarian 76.8%

Brc1ccc(-c2cnc3nonc3n2)cc1
inactive: SK-MEL-2 melanoma 88.9% | EKVX NSCLC 72.1% | SN12C renal 96.1% | UO-31 renal 63.6% | TK-10 renal 96.3% | ACHN renal 76.9% | CAKI-1 renal 59.7% | A498 renal 96.7% | CCRF-CEM leukemia 30% | MOLT-4 leukemia 37.5% | SR leukemia 19.9% | RPMI-8226 leukemia 31.1% | OVCAR-8 ovarian 80.5% | OVCAR-5 ovarian 122% | OVCAR-4 ovarian 42.7% | SK-OV-3 ovarian 110% | IGROV1 ovarian 81.1% | HS 578T breast 87.3% | NCI/ADR-RES ovarian 79.7%
active: OVCAR-3 ovarian 9.13%

COC1=CC(c2ccc[nH]2)=N/C1=C\c1[nH]c(C)c(CC(=O)OCc2ccccc2)c1C
inactive: OVCAR-4 ovarian 10.5% | SK-OV-3 ovarian 11%
active: SK-MEL-2 melanoma -38.6% | EKVX NSCLC 5.59% | SN12C renal 6.3% | UO-31 renal -69% | TK-10 renal 4.1% | ACHN renal -9.81% | CAKI-1 renal 0.261% | A498 renal -11.9% | CCRF-CEM leukemia 4.82% | MOLT-4 leukemia 2.34% | SR leukemia -25.5% | RPMI-8226 leukemia -41.1% | OVCAR-8 ovarian 9.46% | OVCAR-5 ovarian 9.74% | IGROV1 ovarian -3.67% | OVCAR-3 ovarian -49.5% | HS 578T breast -6.47% | NCI/ADR-RES ovarian 1.3%

COc1ccc(/C=C/C(=O)c2ccc(Nc3nc(Nc4ccc(F)cc4)nc(Nc4ccc(Cl)cc4)n3)cc2)cc1
inactive: SK-MEL-2 melanoma 55.1% | EKVX NSCLC 86.2% | SN12C renal 112% | UO-31 renal 75.6% | TK-10 renal 137% | ACHN renal 106% | CAKI-1 renal 86.5% | A498 renal 118% | MOLT-4 leukemia 22.3% | RPMI-8226 leukemia 58.5% | OVCAR-8 ovarian 97.1% | OVCAR-5 ovarian 111% | OVCAR-4 ovarian 98% | SK-OV-3 ovarian 122% | IGROV1 ovarian 81.2% | OVCAR-3 ovarian 113% | HS 578T breast 101% | NCI/ADR-RES ovarian 92.4%
active: CCRF-CEM leukemia 8.9% | SR leukemia -2.35%
